This is a sample that favours compounds with a hit; in the whole collection about 5.1% have one here.
CRFBP-R2 block: antagonists of CRF-BP/CRF-R2 complex, primary screen, cell-based, HEK293, calcium dye fluorescence, uHTS; AID 588475, 2011; inhibition, % at 11.8 µM; CRF-induced calcium fluorescence; 350,000 compounds, 0.59% hits;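 active = inhibition of the ligand-induced calcium signal above about 50% at the single tested concentration, limit read from the data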
NR3A LBD binder: binders of NR3A ligand-binding domain, primary screen, biophysical, differential scanning fluorimetry, uHTS. Glutamate receptor ionotropic, NMDA 3A (GRIN3A) ligand-binding domain. NR3A LBD differential scanning fluorimetry, Tm shift; 0% = protein alone, 100% = glycine-bound protein. Tm shift relative to glycine control, % at 25 µM. 340,000 compounds, 2.5% hits. AID 1259313, 2017;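 active = melting temperature shift of at least 10% of the positive control shift, at one fixed dose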
TMEM16A inh: TMEM16A chloride channel inhibitors, primary screen, cell-based, HTS. Anoctamin-1 (Mus musculus), Q8BHY3. HEK293 TMEM16A/YFP iodide influx fluorescence, ionomycin. normalized B-score (activity score, 25-100; higher = stronger inhibition) at 10 µM. 310,000 compounds, 1.2% hits. AID 588511, 2011;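 active = ratio plate-corrected score three or more library SD toward inhibition, starting fluorescence score within five deviations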;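 also: score derived from kinetic fluorescence span divided by baseline fluorescence per well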
Target sequence (Q8BHY3 whole entry, looked up): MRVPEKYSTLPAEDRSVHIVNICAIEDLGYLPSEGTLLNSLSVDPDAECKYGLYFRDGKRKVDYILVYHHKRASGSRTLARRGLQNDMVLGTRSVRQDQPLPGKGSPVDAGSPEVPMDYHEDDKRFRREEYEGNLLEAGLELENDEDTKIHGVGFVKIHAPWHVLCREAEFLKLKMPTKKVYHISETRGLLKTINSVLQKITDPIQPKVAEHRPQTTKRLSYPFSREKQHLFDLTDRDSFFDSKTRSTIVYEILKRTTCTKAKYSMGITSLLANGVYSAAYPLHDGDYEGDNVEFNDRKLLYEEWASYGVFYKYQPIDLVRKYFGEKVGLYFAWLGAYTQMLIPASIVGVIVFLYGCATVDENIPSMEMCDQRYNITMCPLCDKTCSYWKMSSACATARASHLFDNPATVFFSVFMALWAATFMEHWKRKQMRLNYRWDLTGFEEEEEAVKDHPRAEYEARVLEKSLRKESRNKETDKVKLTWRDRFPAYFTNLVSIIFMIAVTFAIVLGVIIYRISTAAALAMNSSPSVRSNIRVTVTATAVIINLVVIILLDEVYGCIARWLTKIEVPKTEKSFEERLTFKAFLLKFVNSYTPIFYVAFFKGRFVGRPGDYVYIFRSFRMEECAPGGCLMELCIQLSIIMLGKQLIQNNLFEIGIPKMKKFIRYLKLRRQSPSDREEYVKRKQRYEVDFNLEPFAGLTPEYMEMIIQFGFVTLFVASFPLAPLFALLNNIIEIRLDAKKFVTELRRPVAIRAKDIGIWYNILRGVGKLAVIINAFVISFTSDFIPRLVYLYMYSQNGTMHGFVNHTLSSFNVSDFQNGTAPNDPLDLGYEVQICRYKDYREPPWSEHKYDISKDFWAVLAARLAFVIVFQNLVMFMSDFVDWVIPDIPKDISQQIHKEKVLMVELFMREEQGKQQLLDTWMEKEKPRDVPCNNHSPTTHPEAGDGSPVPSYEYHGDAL
MPTP inh: mitochondrial permeability transition pore inhibitors, primary screen, biochemical, isolated mouse mitochondria, absorbance; 360,000 compounds, 1.4% hits; AID 602449, 2012; Ca2+ swelling absorbance, 30 min; inhibition, % at 10 µM;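 active = inhibition of 50% or more, scaled per plate between neutral and stimulator controls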;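 also: 0% = DMSO wells given calcium and 100% = 1 mM EGTA wells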
CRFR2-BP ag: agonists of CRF-BP/CRF-R2 complex, primary screen, cell-based, HEK293, calcium dye fluorescence, uHTS; CRF-binding protein / CRF receptor 2 complex (human); calcium dye fluorescence (FLIPR); percent of saturating CRF peptide response; activation, % at 13.2 µM; 350,000 compounds, 0.46% hits;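 active = activation of at least 50%, plus an integration ratio under a set limit after plate pattern correction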;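 also: plate controls were neutral control wells without compound for no effect and CRF at EC100 for full effect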
TMEM16A act: TMEM16A chloride channel activators or potentiators, primary screen, cell-based, HTS. Anoctamin-1 (Mus musculus), Q8BHY3. AID 623877, 2012. HEK293 TMEM16A/YFP-H148Q/I152L, iodide quench fluorescence; stronger effect = lower value. B-score at 10 µM. 340,000 compounds, 0.3% hits;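 active = fluorescence-ratio B-score plate-corrected deviation score at least 3 library SD below zero, with starting fluorescence score within 5 deviations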;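 also: channel opened by trigger with iodide after compound preincubation; score built on the fluorescence ratio of max minus min over baseline; more negative score means more quench and so TMEM16A activation or potentiation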
Rh123 counter: fluorescence retest of MPTP screen hits in isolated mitochondria, single concentration; shares compounds with MPTP inh; membrane potential, Rhodamine 123 fluorescence; inhibition, % at 10 µM; 5,000 compounds, 78% hits; AID 624504, 2012; in the data active = inhibition above about 22%;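 also: 0% = DMSO vehicle and 100% = positive control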
MPTP abs DR: mitochondrial permeability transition pore inhibitors, dose response, biochemical, absorbance, uHTS hits; shares compounds with MPTP inh; isolated mitochondria swelling; IC50, µM; 780 compounds, 58% hits; AID 651561, 2012; in the data active = IC50 below about 20 µM
MPTP counter DR: fluorescent counter-screen in isolated mitochondria, dose response, counter-screen for MPTP inhibitor project, biochemical, fluorescence, uHTS hits. 780 compounds, 49% hits. isolated mitochondria counterscreen, fluorescence read-out. IC50, µM. shares compounds with MPTP inh; in the data active = IC50 below about 80 µM
* = called active by the depositor; i = inactive; . = not tested or not shown.

SMILES | CRFBP-R2 block | NR3A LBD binder | TMEM16A inh | MPTP inh | CRFR2-BP ag | TMEM16A act | Rh123 counter | others
COC(=O)c1cc(NC(=O)Nc2ccccc2)ccc1Cl | -6 | 39* | i | 76* | 0 | i | 83*
Cc1ccc(C2=NC(=O)/C(=C/c3cc(O)c(O)c(Br)c3)S2)cc1 | 35 | 4 | . | 114* | 0 | -6* | 36*
COc1ccc2nc(C)cc(N/N=C/c3ccccc3)c2c1 | -11 | -4 | . | 25 | -1 | i | .
Fc1ccc(NC(=S)Nc2cccc(Cl)c2)cc1 | 27 | 13* | i | 86* | 1 | i | 97*
CCN(CC)C(=O)[C@H]1C[C@H](CC(=O)NCc2ccc(OC)c(OC)c2)C(=O)N2CCc3c([nH]c4cc(-c5ccco5)ccc34)[C@]12C | 7 | 2 | . | 0 | 1 | . | .
O=C(c1ccc2ccccc2c1)c1cccc(F)c1C(=O)O | 24 | . | . | 0 | 1 | . | .
COc1cccc(C(=O)N2CCC[C@H]2C(=O)N2CCC[C@H]2C(=O)N(C)Cc2ccccc2)c1 | . | . | . | -1 | . | . | .
Cc1ccc(NC(=O)Nc2ccc(F)cc2)cc1Cl | -13 | 28* | i | 95* | 11 | i | 90*
COc1ccccc1NC(=O)c1nnn(CC(=O)Nc2cc(C)cc(C)c2)c1N | 1 | -3 | i | 0 | 1 | i | .
Fc1ccc(CCNC(=S)Nc2ccc(F)cc2)cc1 | 2 | 19* | i | 50* | -2 | i | 93*
CCOC(=O)c1sc(=S)n(C)c1NC(=O)c1ccc(OC)cc1 | 6 | 3 | i | 5 | -2 | i | .
CCn1nc([N+](=O)[O-])c(C(C#N)c2nc3cc(C(F)(F)F)ccc3s2)c(Cl)c1=O (stereo unspecified) | 68* | 0 | i | 114* | 28 | i | 12
CCOc1ccc(Br)cc1S(=O)(=O)Nc1ccc(C(=O)OCC(=O)N(C)c2ccccc2)cc1 | 3 | -1 | i | -11 | -1 | i | .
COc1ccc(NS(=O)(=O)c2ccc(N3CCOCC3)c(NC(=O)c3ccc(F)cc3)c2)cc1 | -19 | -15 | i | 73* | -1 | i | 17 | MPTP abs DR=>100;MPTP counter DR=>80
COc1ccc(NC(=O)CSc2nnc(Cc3ccc(C)cc3)c(=O)n2N)cc1OC | 0 | 3 | i | 0 | 0 | i | .
O=C(Nc1ccc(Cl)c(Cl)c1)C1=Cc2ccccc2OC1 | 0 | 19* | i | 89* | 3 | i | 92*
COC(=O)c1ccc(NC(=O)Nc2ccc([N+](=O)[O-])cc2)cc1 | 3 | 34* | i | 94* | 22 | i | 85*
O=C(Nc1cccc([N+](=O)[O-])c1)NN1CCCCCC1 | 1 | 8 | . | 94* | 7 | i | 82*
O=C(NC1CC1)c1cccc(NC(=O)C2CCN(S(=O)(=O)c3cccc(C(F)(F)F)c3)CC2)c1 | 3 | -2 | . | -2 | -2 | i | .
COc1cc(OC)cc(C(=O)Nc2ccc(S(=O)(=O)Nc3ccccn3)cc2)c1 | 6 | 0 | i | 0 | 0 | i | .
O=C(Nc1ccc(Cl)cc1)Nc1ccccc1CC[N+](=O)[O-] | 3 | -4 | i | 83* | 1 | i | 85*
CC1CCCN(S(=O)(=O)c2ccc(NC(=O)CN3CCCCC3)cc2)C1 (stereo unspecified) | -11 | 1 | i | 0 | 0 | i | .
CCC(C)NS(=O)(=O)c1ccc(S(=O)(=O)N2CC=C(c3ccc(F)cc3)CC2)cc1 (stereo unspecified) | -4 | -4 | i | 66* | 18 | i | 56*
CCCc1ccc(C(C)NC(=S)NCc2ccc(F)cc2)cc1 (stereo unspecified) | -66 | 9 | i | 64* | 53* | i | 91*
COc1ccc(CCNC(=O)Cc2ccc(OCc3ccccc3)c(OC)c2[N+](=O)[O-])cc1OCc1ccccc1 | 2 | -4 | i | 76* | 3 | i | 55*
SMILES | CRFBP-R2 block | NR3A LBD binder | TMEM16A inh | MPTP inh | CRFR2-BP ag | TMEM16A act | Rh123 counter | others
CN(Cc1c(F)cccc1Cl)C(=O)C1=CC=CN2CCS(=O)(=O)N=C12 | -3 | -3 | . | 0 | 1 | i | .
Cc1nn(-c2ccc(C(=O)NCC(c3ccco3)N3CCCC3)cc2)c(C)c1Cl (stereo unspecified) | -6 | 1 | . | 1 | -1 | i | .
Nc1ccc(O)c(-c2nc3ccccc3s2)c1 | -15 | -3 | i | 0 | 4 | i | .
Cc1cc(O)c(C(=O)Nc2cccc(Cl)c2)c(=O)n1C | 1 | 0 | i | 1 | 4 | i | .
Cc1cc(C(=O)NC2CCCc3c2cnn3-c2cccc(C)c2C)n(C)n1 (stereo unspecified) | -12 | 1 | i | 90* | -2 | i | 108*
CCc1nnc(NS(=O)(=O)c2ccc(NC(=S)NC(=O)/C=C/c3ccc(F)cc3)cc2)s1 | 44 | 8 | i | 53* | -1 | i | 40*
N#C/C(=C(/O)C(Cl)c1ccccc1)c1nc2ccccc2s1 (stereo unspecified) | 38 | 0 | i | 55* | 3 | i | 74*
S=C1NC2(CCCC2)Nc2ccccc21 | 10 | -2 | i | -1 | 0 | i | .
N#C/C(=C/c1cn(-c2ccccc2)nc1-c1cccc(OCc2ccc(F)cc2)c1)C(=O)NCCCn1ccnc1 | -16 | -7 | i | 54* | 4 | i | -8 | MPTP abs DR=>100;MPTP counter DR=>80
O=C(CNC(=O)OCc1ccccc1)Oc1ccc2ccc(=O)oc2c1 | -1 | 2 | i | 0 | 0 | i | .
CCOC(=O)c1ccc(NC(=S)NC2CCCC2)cc1 | 2 | -6 | i | 95* | 35 | i | 96*

Source: PubChem BioAssay (several laboratories)
